GLP1R inv ag = GLP-1 receptor (human) inverse agonism; AID 624417; HEK293 GLP-1R CRE-luciferase, luminescence, 24 h; GLP-1R form is constitutively active; 410,000 tested, 1.6% active; Potency, µM (top dose mostly 38.3 µM), for inactives: at the highest dose activity change, negative = inhibition, actives largely listed as inhibitors; P43220; also: potency is read from the fitted curve at half-maximal effect; % is scaled to controls: 0 for no effect and ±100 for the full control effect; nearly all actives have a fitted effect of over 55% in size
Target sequence (P43220 whole entry, looked up): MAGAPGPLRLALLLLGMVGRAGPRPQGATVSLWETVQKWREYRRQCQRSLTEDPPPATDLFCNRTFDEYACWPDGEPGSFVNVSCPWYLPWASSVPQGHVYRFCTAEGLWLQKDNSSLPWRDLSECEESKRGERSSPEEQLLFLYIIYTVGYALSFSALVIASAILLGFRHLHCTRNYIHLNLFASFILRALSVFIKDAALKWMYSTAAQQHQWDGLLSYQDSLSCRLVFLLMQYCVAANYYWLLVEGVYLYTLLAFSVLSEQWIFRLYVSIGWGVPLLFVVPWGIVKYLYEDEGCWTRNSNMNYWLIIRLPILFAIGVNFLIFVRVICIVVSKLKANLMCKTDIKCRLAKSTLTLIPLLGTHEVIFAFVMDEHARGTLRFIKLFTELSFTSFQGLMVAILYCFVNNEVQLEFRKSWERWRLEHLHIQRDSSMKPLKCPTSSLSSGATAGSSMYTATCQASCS
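qHTS in 1536-well format: reporter HEK293 cells expressing constitutive GLP-1R activity in DMEM + 10% Nu serum, 24 hr with compounds at 37 deg C, luminescence read after 12 min with detection reagent.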
DRD3 agonist = activates the human D3 dopamine receptor. max activation, %. AID 652048. P35462. 410,000 tested, 0.58% active. D3R DiscoveRx beta-arrestin cells, luminescence, 90 min; in the data active = max activation above about 30%; also: 0% is about no effect
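Agonist-mode cell screen: cells plated at 1500/well and incubated overnight at 37 °C, then exposed to library compounds for 90 min at 37 °C. Detection reagent was added for 30–60 min at room temperature, and luminescence was read.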
GLP-1R agonist = activates the human GLP-1 receptor; P43220; HEK293 GLP-1R CRE-luciferase, luminescence, 4-6 h; cells express a hypersensitive GLP-1R form; Potency, µM (top dose mostly 45.6 µM), inactives show top-dose activation, hits mostly activators; 380,000 tested, 0.007% active; also: potency is read from the fitted curve at half-maximal effect; % of control where 0% means no effect
DRD3 antagonist = blocks the human D3 dopamine receptor | D3R cells, DiscoveRx beta-arrestin luminescence, antagonist mode; stronger effect = lower value | max response, negative = inhibition, % | 360,000 tested, 2.5% active | AID 652054; in the data active = max response below about -50%; inconclusive = no clear call, values can overlap the other calls; also: % is scaled to controls: 0 for no effect and ±100 for the full control effect
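Cells expressing the human receptor were seeded at 1500 cells/well, incubated overnight at 37 degrees C in 5% CO2, then exposed to library compounds with dopamine controls for 90 minutes at 37 degrees C before luminescent detection.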
Numbers without * were called inactive; u = inconclusive; x = no result shown; ! = not active in a repeat; [ ] = dose if it differs, or a comment. The list is not random: actives were taken first. Their share in the collection is about 4.3%. Unless noted, calls follow the shape of the dose curve; as a rule, active = well fitted curve in the direction sought with a large enough effect; inconclusive = small, poorly fitted or top-dose-only effect, or another doubt; inactive = no such curve, though single readings can be large; an effect the other way counts as inactive or inconclusive.

SMILES | GLP1R inv ag | DRD3 agonist | GLP-1R agonist | DRD3 antagonist
CCCNC(=O)c1ccccc1N1CCN(CCCCN2C(=O)C3CCCCN3C2=O)CC1 (centres undefined) | 14.6% | -7.8 | -5.8% | -72.3*
Cc1ccccc1OC(=O)CSc1nnc(-c2ccc3c(c2)OCO3)o1 | 5.0% | -6.3 | x | x
CCCC(=O)Nc1ccc2c(c1)nc(CCN1CCN(c3ccccn3)CC1)n2C | 15.9% | 57.0* | 10.7% | -5.1
Cc1c(NC(=O)c2ccc(NS(=O)(=O)c3ccccc3)cc2)c(=O)n(-c2ccccc2)n1C | 10.6% | -5.7 | 0.1% | -19.6
CCNC(=O)c1c(C)oc2ncn(C)c(=O)c12 | u | -2.0 | x | x
CCC1Nc2ncnc(N3CCOCC3)c2N(Cc2ccc(C)cc2)C1=O (centres undefined) | 18.9% | 6.0 | 0.0% | -2.5
O=C(O)c1cc(C(=O)O)cc(-c2ccc(/C=c3/sc4nc5ccccc5n4c3=O)o2)c1 | u | -0.3 | 3.9% | -0.7
Cn1cc(CN2CCN(c3ccccc3)CC2)c2ccccc21 | 0.0% | -48.9 | -0.3% | -79.3*
Cc1cccc(NCc2ccccc2OCc2ccccc2F)c1 | 10µM* | 1.7 | -1.2% | -22.0
CN1CCN(C(c2ccccc2)c2sc3nc(-c4ccco4)nn3c2O)CC1 (centres undefined) | 5.3% | -5.0 | x | x
Cc1sc(NC(=O)CCl)c(C(=O)c2ccccc2)c1C | -3.7% | -3.9 | -20.9% | -66.3*
CCCCCCOC(=O)/C=C/c1c(C)[nH]c(=O)[nH]c1=O | 12.0% | -3.2 | 0.8% | -19.7
Cc1ccc(N2CC(C(=O)Nc3ccc(Cl)cc3Cl)CC2=O)cc1 (centres undefined) | 12.0% | 4.4 | x | x
CSCC[C@H](NC(=O)[C@@H](Cc1ccc(O[S+](=O)([O-])O)cc1)NC(=O)[C@H](N)CC(=O)O)C(=O)NCC(=O)N[C@@H](Cc1c[nH]c2ccccc12)C(=O)N[C@H](CCSC)C(=O)N[C@H](CC(=O)O)C(=O)N[C@@H](Cc1ccccc1)C(N)=O | x | x | -0.1% | x
O=C(Nc1nc(NC(=O)c2ccco2)n(-c2ccccc2)n1)c1ccccc1 | u | 39.3* | -7.5% | 11.8
O=C(/C=C/c1ccc(Cl)cc1)Nc1nc(-c2cccs2)ns1 | 11.2% | 11.5 | x | x
COc1ccc(CN(C)CC(=O)Nc2cccc(S(N)(=O)=O)c2)c(OC)c1OC | 16.0% | -6.8 | -1.0% | -14.8
NS(=O)(=O)c1ccc(CCNC/C=C/c2ccccc2)cc1 | -4.9% | -2.5 | 9.4% | -70.9*
COc1ccc(CCNC/C=C/c2ccccc2)cc1 | -22.1% | -16.6 | 2.4% | -58.7*
CCSc1nnc(NC(=O)NC(C)(C(F)(F)F)C(F)(F)F)s1 | 10µM* | 0.9 | -1.2% | 5.8
CCC1(C)Cc2c(C#N)c(N)sc(=S)c2CO1 (centres undefined) | 44.6% | -6.3 | 24.2% | -85.2*
COc1cccc(C(c2nnnn2-c2c(C)cccc2C)N2CCN(C/C=C/c3ccccc3)CC2)c1OC (centres undefined) | u | -23.7 | -2.3% | -121.3*
Cc1cc(NC(=O)CCN2CCN(C/C=C/c3ccccc3)CC2)ccc1Br | u | -5.2 | -1.3% | -16.8
COc1ccc(C(c2nnnn2-c2c(C)cccc2C)N2CCN(C/C=C/c3ccccc3)CC2)cc1 (centres undefined) | 23.1% | -15.8 | -0.6% | -87.2*
Cc1cccc2nc(CSc3nnc(N)s3)cn12 | 6.1% | -4.5 | 5.9% | 1.9
SMILES | GLP1R inv ag | DRD3 agonist | GLP-1R agonist | DRD3 antagonist
N#C/C(=C1/SC[C@@H](c2ccc(Cl)cc2Cl)S1)n1ccnc1 | x | 4.1 | 8.5% | x
COc1ccc(NC(=O)COc2ccc(-c3nn(C)c(=O)c4ccccc34)cc2)cc1 | 15.0% | -8.3 | 9.7% | -18.0
C=CCc1ccc(OCCCCN2CC(C)CC(C)C2)c(OC)c1 (centres undefined) | u | -22.9 | -0.9% | -104.5*
Cc1cccc(C2=NN(c3ccccc3)[C@@H](C(=O)N3CCOC3=O)[C@@H]2c2ccc(F)cc2)c1 | 12.6µM* | -8.2 | 1.1% | -2.9
O=C(Nc1c(C(=O)N2CCC(N3CCCCC3)CC2)oc2ccccc12)c1c(F)cccc1F | 10.7% | 50.9*! | 2.7% | -8.0
Cc1ccn2c(Nc3ccc4c(c3)OCO4)c(-c3ccco3)nc2c1 | 8.7% | -0.1 | x | x
CC(C)N(CCNC(=O)c1ccc(CS(=O)(=O)c2c(Cl)cccc2Cl)o1)Cc1ccccc1 | u | -22.2 | 0.3% | -69.8*
Cc1cc(C(=O)Nc2ccc(C(C)C)cc2)c2c(C)nn(-c3ccccc3)c2n1 | 14.0% | -10.5 | -8.5% | x
Cc1cc(C(C)(C)C)ccc1OCCCCN1CCCC1 | 3.6% | -15.4 | 0.4% | -10.7
Cc1ccc(S(=O)(=O)N(CC(=O)Nc2cccc([N+](=O)[O-])c2)C2CCCCC2)cc1 | 11.2µM* | -18.2 | 0.0% | u
CCOc1ccc(-c2ccc(SC)nn2)cc1 | 2.24µM* | -9.2 | -2.5% | -5.5
FC(F)(F)c1nnc(-c2ccccc2)nc1Sc1ccccc1 | u | -10.0 | -41.3% | u
CCOC(=O)C(C)N1C(=O)S/C(=C/c2cc(C)n(-c3ccccn3)c2C)C1=O (centres undefined) | 10µM* | -4.0 | 0.0% | 46.2
CN1CCN(C2Cc3cc(Cl)ccc3Sc3cc(F)ccc32)CC1 (centres undefined) | 5.01µM* | -54.2 | 6.5% | -93.5*
CC(=O)c1ccc(N2CCN(c3ncnc4onc(C)c34)CC2)cc1 | 6.1% | -5.5 | 6.9% | x
O=C(O)CC(C(=O)OCC1CCCO1)N1CCOCC1 (centres undefined) | 0.8% | 2.7 | 2.4% | -16.3
O=c1cc(CN2CCOCC2)c2c(ccc3ccccc32)o1 | 3.9% | 3.4 | 13.0% | 25.4
OCCNc1nc(Nc2ccccc2)nc2ccccc12 | 7.08µM* | 1.1 | 1.3% | 15.8
Cc1ccc(-c2csc3n[nH]c(=S)n23)cc1 | 3.6% | -1.9 | -1.4% | -100.3*
COc1ccccc1Cn1c(C)c(C(=O)NCc2cccc(C)c2)sc1=O | u | -3.9 | 16.3% | -57.5*
COc1ccc(C(=O)c2sc(Nc3ccccc3)c(C(=O)Nc3ccc(OC)c(OC)c3)c2N)cc1 | u | -5.4 | 4.9% | u
COc1ccccc1NS(=O)(=O)c1ccc(NN=C2CCCCC2)c([N+](=O)[O-])c1 | u | -7.1 | 3.7% | -60.6*
C(=C\c1ccccc1)/CN1CCN(C(c2nnnn2-c2ccc3c(c2)OCCO3)C2CC2)CC1 (centres undefined) | u | 40.9* | -0.9% | u
COc1ccc(Br)cc1S(=O)(=O)N1CCCC1 | 8.4% | -10.2 | 7.1% | -4.9
CCOc1ccccc1CNC(=O)Cc1ccc(NC(=O)N2CCCCc3ccccc32)cc1 | u | 1.2 | x | x

Compound activity as filed in PubChem.
